Structures are written as SMILES. This is part of a sample that, as a whole, favours compounds with a hit. Of some 83,000 tested, about 20% had one in any assay.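 Assay: single dose, 48 h. Readout: percent growth (0 = no net growth; negative = cell death). Active: <10.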 A number with no mark means an inactive call. Activity calls are given as the source filed them.

In this assay the test system is HL-60(TB) leukemia. Kind of assay: NCI-60 one-dose screen, 48 h (100 = growth as untreated, 0 = no growth, -100 = all killed). The following applies: 10 µM unless noted.
Take `Nc1ccc(N(O)/C=C2\C=CC=CC2=O)cc1N`: the growth was 73.2%.
In the case of `COc1cc(Nc2ncc(F)c(Nc3ccc4c(n3)NC(=O)C(C)(C)O4)n2)cc(OC)c1OC`, the growth is 103%.
In the case of `CC(=O)c1ccc(NC(=O)CSc2nnc(-c3cc(-c4ccc(Cl)cc4)nc4ccccc34)o2)cc1`, the growth is 91.3%.
For `COc1ccc2nc(-c3ccccc3)cc(C(C)=O)c2c1`, the growth is 84.8%.
Under `O=C1c2cccc3cccc(c23)C(=O)N1CCCCCN1CCN(CCCCCOc2ccc(-c3nc4ccc(N5CCOCC5)cc4[nH]3)cc2)CC1` stands 3.01% (active).
For `COc1cc2oc(-c3cccc(C(=O)Nc4ccc5c(c4)OCO5)c3)cc(=O)c2c(O)c1OC`, the growth was 94.3%.
As for `O=[N+]([O-])c1ccc(Oc2ccc(-c3ccccc3)cc2)cc1`, the growth was 78.7%.
On to `N#Cc1c2ncccc2c2nnc3cc(Cl)c(Cl)cc3n12`, for which the growth was 80.4%.
On to `Cc1cccc(NC(=O)c2sc3nc4c(cc3c2N)CCCC4)c1`, for which the growth is 22.1%.
Regarding `CC1=NNC(=O)C1CCC(=O)N/N=C(\C)c1ccc2ccccc2c1` (stereo not given), the growth was 86.4%.
Regarding `Cc1cccnc1NC1OC(=O)c2ccccc21` (stereo not given), the growth is 100%.
As for `FC1(F)CCN(Cc2c[nH]c3cc(Cl)ccc23)C[C@H]1CCc1ccccc1`, the growth was 62.1%.
`Cc1c(C(=O)N[C@H](CO)Cc2ccccc2)[nH]c2ccc(Cl)cc2c1=O`: the growth is 99.7%.
With `CCOC(=O)c1coc(C(=O)OCC)c1C(=O)OCC`, the growth was 105%.
`CCOC(=O)COc1c(C)cc(SSc2cc(C)c(OCC(=O)OCC)c(C)c2)cc1C`: the growth was 88.5%.
Take `CN1CCN(Cc2ccc(NC(=O)c3cncc(C#Cc4cnc(N)c5cccnc45)c3)cc2C(F)(F)F)CC1`: the growth was -13.9% (active).
In the case of `COc1ccc(/C=C(\C#N)c2ccc(OC)cc2)cc1`, the growth was 50.9%.
On to `CCc1ccc(Oc2c(-c3ccc(OCc4ccc(Cl)cc4)cc3O)nn(C)c2C(F)(F)F)cc1`, for which the growth is -36.9% (active).
In the case of `CN(C)CC(O)c1ccc(/C=C/c2ccc(Cl)cc2)cc1` (stereo not given), the growth was -43.6% (active).
For `CCOC(=O)c1c(C)[nH]c(C(=O)CCC(=O)OC)c1C`, the growth was 94.9%.
Turning to `COc1cc2cc3c(nc2cc1OC)CCN3Cc1ccc(NC(=O)c2ccc(Cl)c(C(F)(F)F)c2)cc1`, the growth was 99.5%.
Turning to `CC1(C)C=CC[C@]2(C)[C@H]3CC[C@@H]4[C@H]5[C@H](C(=O)/C=C/c6cccnc6)CC[C@]5(CO)CC[C@@]4(C)[C@]3(C)CC[C@@H]12`, the growth is -29.2% (active).
Consider `Cc1ccc(N=Nc2c(N)nn(-c3ccccc3)c2N)cc1`, for which the growth is 17.5%.
For `CCc1ccc(-c2cn3ccnc3c(-c3ccc4ncn(Cc5ccccc5)c4c3)n2)cc1`, the growth was 60.4%.
As for `O=c1cc(C(F)(F)F)c2cc(-c3cc4ccccc4c(=O)o3)c(O)cc2o1`, the growth was 38.3%.
As to `Cc1ccc(C(=O)Nc2ccc(CN3CCN(C)CC3)c(C(F)(F)F)c2)cc1C#Cc1cnc(N)c2ccc(C#N)cc12`, the growth is 30.9%.
Under `O=C1C(Cl)=C(SC2=NCCN2)C(=O)c2ccccc21` stands 81.4%; under `Cc1cn(C2CCCCC2)c(=O)[nH]c1=O`, 96.7%; under `CCCOc1ccc(-c2nc(-c3ccc(N)cc3)cs2)cc1`, 56.7%.
For the molecule `CC(=O)N(Cc1ccccc1)c1nc2ccc(O)c(CN(C)C)c2s1`, the growth is 105%.
As to `COc1cccc(CCN2C(=O)CCC3=C2CCC3=O)c1`, the growth is 99.9%.
Take `COc1ccc(C(=O)c2cc(OC)c(OC)c(OC)c2)cc1O`: the growth is -29.1% (active).
Turning to `C=C1C(=O)O[C@H]2[C@H]1CC/C(COC(=O)NCc1ccc(Cn3c(=O)sn(CCCCl)c3=O)cc1)=C\CC[C@@]1(C)O[C@@H]21`, the growth is -50.6% (active).
Under `CCOC(=O)c1c2c(n3ccc(NC(=O)OC(C)(C)C)cc13)C(=O)c1ncccc1C2=O` stands -34.2% (active); under `COc1ccc(CNc2c3ccccc3nc3ccccc23)cc1`, 43%.
In the case of `CCN(CC)CC(C)(C)C(=O)/C=C/c1ccccc1`, the growth was 26.2%.
For the molecule `COc1ccc2sc(-n3nc4nc5n(c(=O)c4c3N)-c3ccccc3Sc3ccccc3-5)nc2c1`, the growth is 66.6%.
Regarding `Cn1cc(-c2nonc2-c2cn(C)c3ccc(F)cc23)c2cc(F)ccc21`, the growth is 17.3%.
Under `O=C(CBr)OCc1ccc([N+](=O)[O-])o1` stands 118%.
For the molecule `Cc1cc(=O)oc2cc(OCc3cn(CC(O)CO)nn3)ccc12` (stereo not given), the growth is 110%.

For the origin of these results see PubChem BioAssay (NCI).
